Test results as given in PubChem BioAssay AID1117319 (Southern Research Institute, 2015).
Values joined by “and” are separate entries in the source; they are usually repeats but may differ in a detail not shown here. Equal entries are not always repeated. Hit rate of the full screen: of about 260,000 compounds, about 1,500 (0.58%) were called active. Another 5% or so got no clear call; they are omitted. These entries were drawn from the full list. Results with a measured potency or affinity are listed apart. A number with no mark means an inactive call.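 How the source made its calls: active means inhibition above a set limit at one or more doses, reproduced on every date tested; inconclusive means results disagree between test dates, or hit never tested in dose response; inactive means the rest.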

biological target: Virion infectivity factor (Human immunodeficiency virus type 1 group M subtype B (isolate BH10)) + Virion infectivity factor (Human immunodeficiency virus type 1 group M subtype B (isolate BRU/LAI)) + Virion infectivity factor (Human immunodeficiency virus type 1 group M subtype B (isolate PCV12)) + Virion infectivity factor (Human immunodeficiency virus type 1 group M subtype B (isolate HXB2)) + DNA dC->dU-editing enzyme APOBEC-3G (Homo sapiens) (UniProt P69720+P69721+P69722+P69723+Q9HC16); test: HIV-1 Vif–A3G interaction blockers – biochemical, TR-FRET, GST-Vif 1-94, biotin-A3G peptide, dose response retest, primary screen (AID 1117319); settings: TR-FRET GST-Vif / biotin-A3G peptide binding; active compounds read high;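 further: Vif residues 1-94 fused to GST binding biotinylated APOBEC3G peptide 110-148; 0% = full assay without inhibitor and 100% = GST in place of GST-Vif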

Compound | inhibition
Cc1ccc2oc3nc(C)c(C(=O)O)cc3c(=O)c2c1 | 3.05%
CCN(CC)CCn1c(=S)[nH]c2cc(C(=O)NCCc3ccc(OC)c(OC)c3)ccc2c1=O | -5.2%
S=c1[nH]nc2nnc3ccccc3n12 | -8.57%
COCCN1C(=O)c2[nH]nc(-c3ccccc3O)c2C1c1ccc(OC)cc1 (configuration not stated) | 4.2%
CCOC(=O)C1=C(C)N(C)C(=S)NC1c1cc(OC)ccc1OC (configuration not stated) | 29.4%
Cc1ccc(NC(=O)N2CCC(C(=O)Nc3ccc(C)cc3C)CC2)cc1 | -2.75%
COC(=O)C1CCN(S(=O)(=O)c2c[nH]c(=O)[nH]c2=O)CC1 | -3.67%
CC(C)CN(CC(C)C)S(=O)(=O)N1CCC(C(=O)N2CCc3ccccc3C2)CC1 | 10.1%
O=C(CSc1ccc2nnc(-c3ccccn3)n2n1)N1CCOCC1 | 5.93%
CCOC(=O)C=Nc1c(N)n(C)c(=O)n(C)c1=O | -1.01%
CCCCSc1c(C)c2cc3c(cc2[nH]c1=O)OCO3 | -11.4%
COc1cc(C(=O)NCc2ccco2)cc(OC)c1OC | -2.63%
COc1cc(C(=O)NC(=S)NCc2ccco2)cc(OC)c1OC | 5.31%
Cc1ccc(/C=C2\CCC3=C2OC(N)=C(C#N)C3c2ccc(C)cc2)cc1 (configuration not stated) | 20.9%
N#CC1=C(N)OC2=C(CC/C2=C\c2ccccc2)C1c1ccccc1 (configuration not stated) | 22.4%
CCOC(=O)N1CCN(C(=O)CN(Cc2ccccc2)S(=O)(=O)c2ccc(OC)c(Cl)c2)CC1 | -0.5%
O=C(OCc1nc2scc(-c3ccccc3)c2c(=O)[nH]1)c1cc([N+](=O)[O-])ccc1Cl | 1.37%
CCN(CC)CCNC(=O)Cn1nc(Cc2cccnc2)c2ccccc2c1=O | -0.43%
O=C(Nc1cccc2c1CCCC2)C1CCCN(S(=O)(=O)c2cccc3nonc23)C1 (configuration not stated) | 22.9% and -4.27%

Compound | inhibition
N#CC1=C(Nc2ccccc2)SC=C(c2ccccc2)N=C1N1CCOCC1 | 23.5%
N#CC1=C(Nc2ccccc2)SC=C(c2ccc(F)cc2)N=C1N1CCOCC1 | -6.08%
COc1ccc(CCNC(=O)CC(Cc2ccc(C)cc2)C(=O)O)cc1OC (configuration not stated) | -5.29%
CCc1ccc(C(=O)COC(=O)c2cnc(C)cn2)cc1 | 2.17%
COc1ccc(N=C2S/C(=C\c3ccc(C)s3)C(=O)N2CC(C)C)cc1 | -0.05%
CCCN1C(=O)/C(=C/c2ccc(C)o2)SC1=Nc1ccc(OC)cc1 | 23.9%
Cc1cccc(Cc2ccc(Cl)nn2)c1 | 3.42%
COc1cc(CCCN2C(=O)C(=O)NC[C@@H]2c2ccccc2)cc(OC)c1OC | -0.8%
COc1cccc(CN2CCN(Cc3cccc4nonc34)CC2CCO)c1 (configuration not stated) | -3.03%
Cc1ccccc1CN1C[C@@H]2C[C@@H](c3cn[nH]c3-c3ccc(F)cc3)N3CCC[C@@]23C1=O | 6.1%
CN1CCN(c2nc3ccccc3nc2NS(=O)(=O)c2ccc(Br)cc2)CC1 | 4.67%
O=S(=O)(Nc1nc2ccccc2nc1N1CCN(c2ccccc2)CC1)c1ccc(F)cc1 | 10.6%
CC(C)CNC(=O)COCc1cc(-c2ccc3c(c2)OCO3)on1 | 5.26%
COc1ccc(Cl)cc1C(=O)OCC(=O)NC(=O)c1cccn1C | -9.04%
COc1ccc(S(=O)(=O)N2CCCC2CNC(=O)C(=O)NCc2ccccc2)cc1 (configuration not stated) | -0.59%
CCC(=O)NCC(c1ccco1)N1CCN(c2ccc(OC)cc2)CC1 (configuration not stated) | 2.46%
CCc1ccc(C(=O)Nc2cc(C)ccc2F)s1 | -4.32%
c1ccc2c3c([nH]c2c1)CCNC3 | -5.47%
O=C1NCCc2c1[nH]c1ccccc21 | 18.5%

Compound | inhibition
COc1cc2[nH]c(=O)n(CCCCCC(=O)N3CCN(c4ccccn4)CC3)c(=O)c2cc1OC | -2.43% and 26.2%
CCC(=O)N1CC2(CC(c3cccc(NC(=O)CC(c4ccccc4)c4ccccc4)c3)=NO2)C[C@H]1C(N)=O (some centres not stated) | 4.04%
COc1ccccc1-n1c(SCC(=O)c2ccc(O)cc2O)nc2cc([N+](=O)[O-])ccc21 | 11.3%
CC(Sc1nc2cc([N+](=O)[O-])ccc2n1-c1ccc(F)cc1)C(=O)NCc1ccc2c(c1)OCO2 (configuration not stated) | -9.4%
Cc1cccc(-n2c(SCC(=O)NCc3ccc4c(c3)OCO4)nc3ccccc3c2=O)c1 | 19.8%
O=C(CSc1nc2ccccc2c(=O)n1-c1ccccc1)NCc1ccc2c(c1)OCO2 | -2.26%
O=C(CN1CCN(c2ccccc2)CC1)c1c[nH]c2ccccc12 | -7.04%
COc1cccc(/C=C2\Oc3cc(OC(=O)N4CCOCC4)ccc3C2=O)c1 | 0.99%
O=C(CN(CCO)Cc1ccccc1)N1CCN(S(=O)(=O)c2ccccc2)CC1 | 0.45%
C/C=C/c1ccc(OCCCn2cncn2)c(OC)c1 | -2.59%
COc1ccc(C2C(C#N)=C(N)Oc3c2ccc2cccnc32)cc1OC (configuration not stated) | 18.2%
COC(=O)C1=C(C)NC(C)=C(C(=O)OC)C1c1cc2cc(C)ccc2[nH]c1=O | -2.33%
Cc1ccc(C(=O)Nc2ccc3[nH]c(=O)[nH]c3c2)c(C)c1 | -1.2%
C=CCn1c(SCc2nc3ccccc3[nH]2)nnc1-c1cccc(OC)c1 | 7.4%
Cc1nc2ccc(S(=O)(=O)NCC(=O)NCCN3CCCCCC3)cc2s1 | -0.42%
Cc1nc(N2CCOCC2)c2c3c(sc2n1)CCC3 | -7.05%
CSc1nc(N2CCOCC2)c2c3c(sc2n1)CCCC3 | 2.91%
C=CCN(C(=O)c1csnn1)C(C(=O)NC(C)(C)C)c1ccncc1 (configuration not stated) | 8.31%
O=C(c1ccc(CNS(=O)(=O)c2ccccc2)cc1)N1CCN(c2ccccn2)CC1 | 5.22%
